Measurements: the supplement of paper PMC10412459

Tested on: K562 SF3B1 K700E vs K562 SF3B1 WT
Assay: surviving fraction ratio K562 SF3B1 K700E / K562 SF3B1 WT (each relative to DMSO); higher = less selective killing of SF3B1 K700E cells
Conditions: 5 days
Experimental: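 Drug-sensitivity screen of an in-house 80-compound library in isogenic K562 SF3B1 K700E versus SF3B1 WT cells. 250 cells/well in 384-well plates were exposed 24 h after seeding to 0.5-1000 nM compound for 5 days, and viability was read by CellTiter-Glo. Surviving fraction is relative to DMSO, and the value is the ratio of surviving fraction in K700E to WT cells; the paper calls ratio <0.6 with P<0.01 selective.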

Structure (SMILES) | surviving fraction ratio K562 SF3B1 K700E / K562 SF3B1 WT (0.5nM) | surviving fraction ratio K562 SF3B1 K700E / K562 SF3B1 WT (1nM) | surviving fraction ratio K562 SF3B1 K700E / K562 SF3B1 WT (5nM) | surviving fraction ratio K562 SF3B1 K700E / K562 SF3B1 WT (10nM) | surviving fraction ratio K562 SF3B1 K700E / K562 SF3B1 WT (50nM) | surviving fraction ratio K562 SF3B1 K700E / K562 SF3B1 WT (100nM) | surviving fraction ratio K562 SF3B1 K700E / K562 SF3B1 WT (500nM) | surviving fraction ratio K562 SF3B1 K700E / K562 SF3B1 WT (1000nM)
CNCc1ccc(-c2[nH]c3cc(F)cc4c3c2CCNC4=O)cc1 | 0.834 | 0.856 | 0.825 | 0.831 | 0.897 | 0.794 | 0.847 | 0.711
CCN(CC)CCCCNc1ncc2cc(-c3cc(OC)cc(OC)c3)c(NC(=O)NC(C)(C)C)nc2n1 | 1.15 | 1.03 | 0.942 | 0.926 | 0.901 | 1.09 | 0.957 | 0.89
CO[C@H]1C[C@@H]2CC[C@@H](C)[C@@](O)(O2)C(=O)C(=O)N2CCCC[C@H]2C(=O)O[C@H]([C@H](C)C[C@@H]2CC[C@@H](OCCO)[C@H](OC)C2)CC(=O)[C@H](C)/C=C(\C)[C@@H](O)[C@@H](OC)C(=O)[C@H](C)C[C@H](C)/C=C/C=C/C=C/1C [everolimus] | 0.697 | 0.655 | 0.712 | 0.806 | 0.702 | 0.697 | 0.824 | 0.967
CC[C@@H]1C(=O)N(C)c2cnc(Nc3ccc(C(=O)NC4CCN(C)CC4)cc3OC)nc2N1C1CCCC1 | 0.867 | 0.956 | 0.455 | 2.45 | 2.89 | 2.99 | 2.76 | 2.22
CCCCCCCCCCCCCCCC(=O)Nc1ccn([C@@H]2O[C@H](CO)[C@@H](O)[C@@H]2C#N)c(=O)n1 [Sapacitabine] | 0.952 | – | 0.99 | – | 0.729 | – | 1.27 | –
O=C(O)CC[C@H]1CC[C@@](c2cc(F)ccc2F)(S(=O)(=O)c2ccc(Cl)cc2)CC1 | 0.908 | 1.04 | 0.989 | 0.805 | 0.852 | 0.975 | 0.932 | 1.04
